This is an account of results in the supplement of paper PMC4840960.

Assay [1] relates to E18 rat cortical neuron-glia co-culture. The assay is described as follows: fiber score / MBP score (myelination specific beyond OL differentiation) (ratio); higher = more myelination-specific MBP alignment. As to conditions: treatment time: 8 days (DIV5-DIV13). In outline:
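Primary E18 rat cortical co-cultures (papain-dissociated, 20,000 cells/well on poly-d-lysine/laminin 96-well plates) received library compounds at 1 or 5 µM in myelination medium from DIV5 to DIV13. Cells were fixed in 4 % paraformaldehyde and immunostained for MBP and Olig2 with DAPI, and four 10X fields per well in duplicate wells were analysed. The read-out is fiber score (continuous MBP fiber length per Olig2+ nucleus) divided by MBP score (thresholded MBP area × intensity per Olig2+ nucleus).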

Assay [2] has the same test system. Put plainly: myelination (MBP fiber length per Olig2+ nucleus), % of 1 µM DAPT response (DMSO = 0) (% of DAPT); higher = more myelination, active = 50 or more. Particulars: treatment time: 8 days (DIV5-DIV13). In outline:
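Primary E18 rat cortical co-cultures (papain-dissociated, 20,000 cells/well on poly-d-lysine/laminin 96-well plates) received library compounds at 1 or 5 µM in myelination medium from DIV5 to DIV13. Cells were fixed in 4 % paraformaldehyde and immunostained for MBP and Olig2 with DAPI, and four 10X fields per well in duplicate wells were analysed. Myelination was continuous straight MBP fiber length per Olig2+ nucleus, normalised to 0.1 % DMSO (0) and a 1 µM positive control (100).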

Turning to `CN1CCN(CCCN2c3ccccc3Sc3ccc(Cl)cc32)CC1` [Prochlorperazine], the “fiber score / MBP score” value came to 0.297 in assay [1] (1 µM) and 1.56 in assay [1] (5 µM). Besides, the myelination in assay [2] (1 µM) was -45.4 (inactive); in assay [2] (5 µM) it was -29.6 (inactive).
The corresponding values for `O=[N+]([O-])c1cccc2cn[nH]c12` [7-Nitroindazole] are 0.691, 0.753, -9.77 (inactive) and -5.65 (inactive).
In the case of `Cc1c(O)cccc1C(=O)N[C@@H](CSc1ccccc1)[C@H](O)CN1C[C@H]2CCCC[C@H]2C[C@H]1C(=O)NC(C)(C)C` [Nelfinavir], the “fiber score / MBP score” value in assay [1] (1 µM) is 0.779; in assay [1] (5 µM) it was 0.634. For the same molecule, the myelination was -42.1 (inactive) in assay [2] (1 µM) and -44.3 (inactive) in assay [2] (5 µM).
In the same order, the values of `Cc1ncc([N+](=O)[O-])n1CC(C)O` (configuration not stated) [Secnidazole] are 0.462, 0.618, -31.6 (inactive) and -18.7 (inactive).
Take `CC(C)c1nc(CN(C)C(=O)N[C@H](C(=O)N[C@@H](Cc2ccccc2)C[C@H](O)[C@H](Cc2ccccc2)NC(=O)OCc2cncs2)C(C)C)cs1` [Ritonavir]: the “fiber score / MBP score” value in assay [1] (1 µM) is 0.549; in assay [1] (5 µM), 0.623. The myelination in assay [2] (1 µM) was -20.5 (inactive); in assay [2] (5 µM), -13.2 (inactive).
For `N[C@@H](Cc1cc(I)c(Oc2ccc(O)c(I)c2)c(I)c1)C(=O)O` [Triiodothyronine], the figures for the “fiber score / MBP score” value in assay [1] (1 µM) and in assay [1] (5 µM) were 0.895 and 1.21, respectively. The myelination in assay [2] (1 µM) is -11.4 (inactive); in assay [2] (5 µM), 24.8 (inactive).
With `Nc1ncnc2c1ncn2[C@@H]1O[C@H](CO)[C@@H](O)[C@@H]1O` [Vidarabine], the “fiber score / MBP score” value in assay [1] (1 µM) amounted to 0.8; in assay [1] (5 µM), 1.2. Also, the myelination in assay [2] (1 µM) is -13.9 (inactive); in assay [2] (5 µM), 24.3 (inactive).
Turning to `c1ccc(-c2ccc(C(c3ccccc3)n3ccnc3)cc2)cc1` (configuration not stated) [Bifonazole], the “fiber score / MBP score” value in assay [1] (1 µM) was determined as 0.241; in assay [1] (5 µM), 1.22. In addition, the myelination was -18.8 (inactive) in assay [2] (1 µM) and -26.8 (inactive) in assay [2] (5 µM).
